Assay outcomes from PubChem BioAssay.
rCAG RNA binder: binders of r(CAG) RNA repeats, primary screen, biochemical, fluorescence; hit rate 1.3% among 370,000; AID 651821, 2012; r(CAG) RNA repeat, TO-PRO-1 dye displacement fluorescence; inhibition, % at 3 µM;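 active = inhibition above the plate cutoff, the mean of all test compounds on that plate plus 3 SD, cut at about 35% in these data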;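 also: 0% = DMSO alone and 100% = 100 µM mitoxantrone as full dye displacement; higher means more dye released from RNA so lower well fluorescence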
TLR9-MyD88 block: inhibitors of TLR9-MyD88 association in cells, primary screen, cell-based, CHO, BLA complementation, fluorescence; Toll-like receptor 9 (Homo sapiens) + Myeloid differentiation primary response protein …; inhibition, % at 4.98 µM; CCF4 FRET ratio; hit rate 0.21% among 340,000;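 active = inhibition above the mean over all tested compounds plus 3 SD, cut at about 21% in these data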;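 also: 0% = DMSO only wells and 100% = clavulanate BLA inhibitor control wells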
PRMT1 FP inh: PRMT1 methyltransferase inhibitors, primary screen, biochemical, fluorescence polarization; Protein arginine N-methyltransferase 1 (Homo sapiens), Q99873; recombinant PRMT1, activity-based probe fluorescence polarization; inhibition, % at 2.79 µM; hit rate 1.3% among 370,000; AID 652257, 2013;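 active = inhibition above about 21% made by adding two undisclosed values, limit read from the data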
Target sequence (Q99873 whole entry, looked up): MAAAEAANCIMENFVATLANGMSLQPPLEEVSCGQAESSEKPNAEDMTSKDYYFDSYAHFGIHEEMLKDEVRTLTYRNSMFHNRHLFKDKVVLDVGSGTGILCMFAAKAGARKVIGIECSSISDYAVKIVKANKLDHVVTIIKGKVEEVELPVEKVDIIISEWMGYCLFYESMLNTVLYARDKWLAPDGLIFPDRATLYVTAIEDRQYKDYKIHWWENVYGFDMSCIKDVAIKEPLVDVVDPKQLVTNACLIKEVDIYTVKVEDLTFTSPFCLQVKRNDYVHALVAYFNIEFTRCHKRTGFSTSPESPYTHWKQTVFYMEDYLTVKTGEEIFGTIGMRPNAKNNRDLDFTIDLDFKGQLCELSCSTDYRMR
TLR4-MyD88 BLA: inhibitors of TLR4-MyD88 association in cells, primary screen, cell-based, HeLa CL3-4, BLA complementation, FRET ratio | Toll-like receptor 4 (Homo sapiens) + Myeloid differentiation primary response protein … | HeLa CL3-4 TLR4/MyD88 BLA complementation | inhibition, % at 8.4 µM | hit rate 0.18% among 200,000 | AID 861, 2007; in the data active = inhibition above about 25%;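 also: 0% = vehicle and 100% = reference inhibitor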
NOD2 RIPK2 PPI: NOD2-RIPK2 binding disruptors in cells, primary screen, fluorescence, CHO cells, BLA complementation. Receptor-interacting serine/threonine-protein kinase 2 (Homo sapiens), O43353. inhibition, % at 4.98 µM. hit rate 0.38% among 360,000. CCF4 ratio; in the data active = inhibition above about 21%;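 also: 0% = vehicle only and 100% = reference blocker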
ABHD5-PLIN5 inh: ABHD5-PLIN5 interaction inhibitors, primary screen, cell lysate, split luciferase complementation, luminescence; Perilipin-5 (Homo sapiens) + 1-acylglycerol-3-phosphate O-acyltransferase ABHD5 (Homo …; Split G. princeps luciferase complementation, 4 h; inhibition, % at 4 µM; hit rate 0.78% among 360,000; AID 602281, 2012;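 active = inhibition above the mean inhibition across every tested compound plus 3 SD, cut at about 22% in these data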;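 also: 0% = DMSO only wells and the 100% control is not disclosed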
rCAG bind conf: small molecules binding CAG repeat RNA – biochemical, fluorescence, confirmation; shares compounds with rCAG RNA binder; inhibition, % at 3 µM; AID 652065, 2013; r(CAG) RNA repeat, TO-PRO-1 dye displacement fluorescence; hit rate 70% among 4,300;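 active = inhibition above a per-plate cutoff, the mean inhibition of sample wells plus 3 SD, cut at about 35% in these data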;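 also: loss of TO-PRO-1 fluorescence as compound displaces dye from 1x1 AA loop RNA; 0% = DMSO only wells and 100% = 100 µM mitoxantrone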
dCAG dye counter: displacement of TO-PRO-1 from CAG DNA duplex, counter-screen for rCAG RNA repeat binder project, biochemical, fluorescence, TO-PRO-1 dye, d(CAG) DNA oligo; shares compounds with rCAG RNA binder; d(CAG) DNA oligo TO-PRO-1 dye displacement; inhibition, % at 3 µM; hit rate 94% among 4,300;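 active = inhibition above its plate's cutoff, the mean test-well inhibition plus 3 SD, cut at about 4.8% in these data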;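 also: 0% = DNA dye mix with DMSO and 100% = 100 µM mitoxantrone; hits displace the dye from DNA and so lower well fluorescence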
PRMT1 confirm: PRMT1 methyltransferase inhibitors, confirmation, biochemical, fluorescence polarization, triplicate; shares compounds with PRMT1 FP inh; recombinant His-PRMT1, activity-based probe fluorescence polarization; inhibition, % at 2.79 µM; hit rate 42% among 3,300; AID 687036, 2013;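 active = mean inhibition across replicates above the hit cutoff derived for the earlier primary screen, cut at about 22% in these data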
An asterisk follows results filed as active; x = no result shown. Shown are actives, neighbours in structure and some others; about 3.3% of the full set was active somewhere.

SMILES	rCAG RNA binder	TLR9-MyD88 block	PRMT1 FP inh	TLR4-MyD88 BLA	NOD2 RIPK2 PPI	ABHD5-PLIN5 inh	rCAG bind conf	dCAG dye counter	PRMT1 confirm
O=C(OCN1C(=O)c2ccccc2C1=O)c1cccc(OC(F)F)c1	1	0	-2	x	-7	-6	x	x	x
c1ccc(Cn2c(SCc3cn4cccnc4n3)nnc2-c2ccco2)cc1	-2	9	5	-12	12	2	x	x	x
COc1ccc(CCNC2CC(=O)N(CCc3ccc(OC)c(OC)c3)C2=O)cc1OC (stereo not given)	4	0	54*	11	5	5	x	x	1
COC(=O)c1ccc(CSc2n[nH]c(=S)s2)o1	-1	-2	27*	6	-2	-5	x	x	-1
CCN(CC)S(=O)(=O)c1cccc(-c2n[nH]c(=S)n2/N=C/c2ccc(Br)cc2)c1	78*	8	46*	8	10	-3	83*	48*	33*
CC(=O)Oc1ccccc1N(C(C)=O)S(=O)(=O)c1ccc2ccccc2c1	-3	7	1	-7	5	-6	x	x	x
COc1ccc(/C=C/C(=O)NCC2COc3ccccc3O2)cc1OC (stereo not given)	-3	0	-1	-2	-9	1	x	x	x
Cc1ccc(S(=O)(=O)Nc2cc(=O)[nH]c(SCC(=O)Nc3ccccc3Cl)n2)cc1	4	-13	1	-16	1	2	x	x	x
Nc1cc(S(=O)(=O)O)cc2ccc(S(=O)(=O)O)cc12	4	-6	35*	x	3	-6	x	x	10
COC(=O)c1nn2c(C(F)(F)F)cc(-c3ccc(Br)o3)nc2c1Br	27	-3	30*	-9	-5	13	x	x	2
O=C1C=CC(=O)c2c(O)c(N3CCN(CCOCCO)CC3)c(Br)c(O)c21	53*	0	66*	x	-10	-2	68*	36*	93*
Cc1ccc(S(=O)(=O)Nc2nc3ccc(S(=O)(=O)N4CCCC4)cc3s2)cc1	71*	1	2	16	2	5	74*	38*	x
Cc1cc(C)n2c(NC3CCCCC3)c(CC(C)C)nc2n1	4	x	2	x	9	4	x	x	x
COCc1cc(N2CCN(C(=O)OC(C)(C)C)C[C@@H]2C)ccc1N1CC[C@@H](O)C1	11	x	50*	x	x	x	x	x	9
N#C/C(=C\c1ccc([N+](=O)[O-])o1)C(=O)Nc1ccc(F)cc1	52*	12	31*	11	4	15	30	14*	11
CCN(CC)S(=O)(=O)c1cccc(-c2n[nH]c(=S)n2/N=C/c2ccc(OC)cc2)c1	50*	-11	59*	16	-10	-12	46*	12*	30*
COc1ccc(CN2C(=O)[C@]3(NCCc4c3[nH]c3ccc(OC)cc43)c3cc(Br)ccc32)cc1	14	x	0	x	x	x	x	x	x
CCSc1nc(=S)n(Cc2ccccc2)c(C)c1C(C)=O	3	6	4	0	-18	4	x	x	x
Cc1cccc(-c2nnc3n2N=C(c2ccccc2)CS3)c1	1	-10	2	4	-7	3	x	x	x
